# Test results taken from ChEMBL document CHEMBL3988442, “University of Dundee, Small-Polar-MMV Screening Library” (2021).
# Screen size: about 48,000 compounds; about 13,000 (27%) showed an effect of 50% or more. Some of the results follow.
# Tested on: Wolbachia pipientis
# Experiment: Anti-Wolbachia Cell-Based Screen
# Format: functional
# Set-up: scale not given: in the data most compounds retested in dose-response had high values
# Settings: 5 µM
row,Structure (SMILES),Percent Effect [%]
1,Cc1nc(COc2ccc(OCC(N)=O)cc2)oc1C,23.22
2,O[C@@]1(CN2CCN(Cc3ccncc3)CC2)CCCN2CCCC[C@@H]21,17.3
3,Cc1ccc(F)c2c1N(C(=O)c1ccc(S(C)(=O)=O)cc1)CCC2,11.45
4,Cc1nc(CCCNC(=O)c2cc(F)ccc2O)n[nH]1,85.21
5,COc1ccc(OC)c(CNC2CCCc3nc(N(C)C)ncc32)c1 (stereo unspecified),105.7
6,Cc1ccc(C)c(OC2CCN(C(=O)CNc3ccccc3Cl)CC2)c1,209.6
7,Cn1ccc2ccc(C(=O)N3CCC[C@H]3C(=O)N3CCOCC3)cc21,12.68
8,CN(C)S(=O)(=O)N1CCC2(COCc3cnc(-c4ccccc4)nc32)C1 (stereo unspecified),7.187
9,CC(C)(C)c1ncc2c(n1)CN(C(=O)c1ccncc1)C2,6.547
10,O=C(NC1CCCCC1)c1ccc(Oc2ccc3nncn3n2)cc1,113.3
11,Cc1nn(C)c2nc(N(Cc3ccncc3)CC3CCCO3)sc12 (stereo unspecified),-11.41
12,Cn1cnc2c1CCN(CCCOc1ccc(C#N)cc1)C2,-1.382
13,CCCS(=O)(=O)N1CCN(c2cc(-n3ccnc3)nc(C)n2)CC1,-9.543
14,CCNC(=O)CCN1CCC(c2cc(N3CCOCC3)nc(C)n2)CC1,2.574
15,Cn1ccc(C(=O)Nc2cccc(-c3ccc4c(c3)CCO4)n2)cc1=O,-14.88
16,CC(C)Oc1ccc(C(=O)NCc2ccc3c(c2)CCCN3C)cn1,82.05
17,O=C1NCCO[C@H]2CN(C(=O)Cc3ccco3)CC[C@@H]12,-15.97
18,CN(CCc1cccs1)C(=O)Nc1ccc2c(c1)C(=O)N(C)CC2,-32.58
19,CN(C)C(=O)C1CCc2nnc(CNC(=O)c3ccc(Cl)cc3Cl)n21 (stereo unspecified),114.2
20,Cc1noc(C)c1CN1CCc2ncc(CN3CCCC3)n2CC1.O=C(O)C(F)(F)F.O=C(O)C(F)(F)F,-7.49
21,Cc1nn(C)c(C)c1OCC(=O)NCC(O)c1ccccc1F (stereo unspecified),-4.984
22,COc1ccc(CN[C@@H]2CO[C@H](CNC(=O)NC(C)C)[C@H]2O)cc1,1.543
23,COCCn1nc(C(=O)N2CCN(C)CC2C)ccc1=O (stereo unspecified),-13.53
24,CCc1ccc(OCC(O)CN2CCN(CC)CC2)cc1 (stereo unspecified),71.19

row,Structure (SMILES),Percent Effect [%]
1,Cc1ccc(CNC(C)c2ccc3[nH]c(=O)[nH]c3c2)s1 (stereo unspecified),0.5584
2,Cc1ccc(CN2C[C@@H]3[C@@H](C(=O)NCC4CC4)CCS(=O)(=O)[C@@H]3C2)cc1.O=C(O)C(F)(F)F,110.7
3,CC(C)CN1CCCn2nc(CNC(=O)CN3CCOC3=O)cc2C1,1.752
4,CC(C)(C)NC(=O)C1CSCN1S(=O)(=O)c1ccccc1S(C)(=O)=O (stereo unspecified),4.107
5,COCc1ncc(CN2CC[C@@](C)(O)[C@@H](Cc3ccccc3)C2)cn1,-1.853
6,COc1ccc(C(C)n2ccnc2-c2cc3n(n2)CCCNC3)cc1F (stereo unspecified),6.118
7,Fc1ccc(OCCCN2CCCC(Cn3cncn3)C2)cc1 (stereo unspecified),107.3
8,CCN1CC2(CC1=O)CN(Cc1cccs1)CCN(C(=O)C(C)C)C2 (stereo unspecified),9.795
9,O=CO.c1nc(CN2CCCC(Cc3ccc(NC4CCCC4)nn3)C2)c[nH]1 (stereo unspecified),168.2
10,O=C(N[C@@H]1CN(Cc2c[nH]nc2-c2ccccc2)C[C@H]1O)c1cc[nH]n1,121.8
11,Cn1c(=O)[nH]c(=O)n2c(CC(=O)NCc3ccccc3)cnc12,108.8
12,CC(=O)N(C)Cc1ncn2c1CN(C(=O)CC1CC1)CCC2,104.9
13,CN(CCNS(C)(=O)=O)C(=O)c1ccc(Cl)c(Cl)c1,2.263
14,Cc1ccc(N(Cc2ccco2)C(=O)CC2=NN(C)C(=O)C2)cc1,134.3
15,Cc1noc(C)c1CCCNC(=O)Nc1ccc2c(c1)CC(=O)N2,-4.957
16,CC(C)n1c(C2CCCN(CCS(C)(=O)=O)C2)nc2ccccc21 (stereo unspecified),-3.684
17,CC(c1ccon1)N(C)C(=O)C1CCN(CC(N)=O)CC1 (stereo unspecified),-6.665
18,COCCN1CCO[C@H]2CN(C(=O)c3cccs3)C[C@H]21.O=C(O)C(F)(F)F,-7.528
19,CCc1cc(N2CCC(F)(F)CC2)n2nc(C)c(C)c2n1,-3.857
20,COc1cccc2c1CCC2NC(=O)NCc1csc(N(C)C)n1 (stereo unspecified),7.815
21,COc1cccc(-c2cc(C3CCCNC3)ccn2)c1 (stereo unspecified),179.8
22,CN(C1CCN(c2ccccn2)CC1)S(=O)(=O)c1ccccc1F,-17.13
23,Clc1cccc(C(NCc2ncc[nH]2)c2ccccn2)c1 (stereo unspecified),3.902
24,CS(=O)(=O)c1ccc(CNC(=O)NCC2CCOC2)cc1 (stereo unspecified),-15.52

row,Structure (SMILES),Percent Effect [%]
1,CCS(=O)(=O)N1CCCC2(CCCN2Cc2cccc(F)c2)C1.O=C(O)C(F)(F)F (stereo unspecified),-5.383
2,COc1c(C2CCCN2C(=O)c2ccnc(N(C)C)c2)c(C)nn1C (stereo unspecified),3.661
3,Cc1cc(=O)n2nc(Oc3cc(Cl)cc(Cl)c3)sc2n1,108.5
4,CCC(NC(=O)CN(C)Cc1ccc(C)o1)c1ccc(Br)cc1 (stereo unspecified),7.959
5,Cc1nc(C2CCN(C(=O)c3ccc(Cl)s3)CC2)cc(=O)[nH]1,-8.54
6,O=S(=O)(NCCCN1CCCC1)c1cc(F)cc(F)c1,-0.6955
7,CC[C@H](C)Nc1nccc(-c2cnc3sc(C)c(C)n3c2=O)n1,-3.163
8,O=C(NCC1CC(=O)N(CCc2ccccc2)C1)c1ccon1 (stereo unspecified),4.92
9,O=S(=O)(c1ccc2c(c1)OCCO2)N1CCC(OCc2ccccn2)C1 (stereo unspecified),-6.121
10,CC(C)(C)Nc1c(C2CCCN(C(=O)C3CC3)C2)nc2ccccn12.Cl (stereo unspecified),97.63
11,Cc1cc(C)c2c(N3CCC(O)(Cn4ccnc4)CC3)ncnc2n1,6.34
12,O=C(CN1C(=O)CCC1=O)N1CCOCC1,-0.7877
13,COCCN1CCN(C(=O)C2CC=CC2)Cc2cccnc21,-8.576
14,Cc1nnc(CNC(=O)CC2CCc3ccccc32)o1 (stereo unspecified),1.636
15,CCN1CCc2[nH]cnc2C12CCN(C(=O)CCCn1cncn1)CC2,0.07379
16,CC1CCN(C(=O)CSCCN2CCOCC2)CC1,94.74
17,Cc1cccc(-c2ncc(CNC(C)CO)cn2)c1 (stereo unspecified),-5.698
18,COc1ccc(OCc2cc(C(=O)N3CC=CC3)n[nH]2)c(Cl)c1,6.358
19,CCc1nccn1C1CCCN(C(=O)c2ccn(C)c(=O)c2)C1 (stereo unspecified),-5.694
20,CNC(=O)CN([C@H]1C[C@H]2CCOC[C@H]2C1)S(=O)(=O)c1ccccc1,119.6
21,Cc1occc1C(=O)N1Cc2nccn2CC(CN2CCCC2)C1.O=C(O)C(F)(F)F (stereo unspecified),-14.64
22,COC(=O)Cn1c(=O)nc2n1C(=O)N(c1ccc(Cl)cc1)C2,5.835
23,CCc1nccn1C1CCCN(C(=O)c2ccc3c(c2)OCO3)C1 (stereo unspecified),0.5679
